# Assay results published in the supplement of paper PMC6609913.
# Structures can show the parent of a compound that is named as a salt. ± gives the standard deviation of the averaged measurements. In all, about 1,300 compounds were measured (“normalised cell viability”: median about 1, lowest 2% from about 0.15 on). Only a selection was taken, and the lowest values are over-represented in it overall.
# Test system: V-C8 + BRCA2 (BRCA2-proficient hamster cells)
# Test: normalised cell viability (fraction of plate median); higher = more viable cells (less toxic)
# Settings: 5 µM
# Method in brief: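 Hamster V-C8 cells lacking BRCA2 and V-C8 cells with BRCA2 restored were seeded in 96-well plates. Library drugs (10 mM DMSO stocks) were added 24 h later at 5 μM in 100 μl medium, next to DMSO control wells, for 3 days (screen 1) or 6 days (screen 2). Cell viability was read by resazurin assay, median-plate normalised (modified robust per cent of sample), and triplicate wells were averaged.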
SMILES,normalised cell viability (treatment time: 3 days),normalised cell viability (treatment time: 6 days)
CC(C)(N)Cc1ccccc1 [Phentermine hydrochloride],1 ± 0.041,0.995 ± 0.023
CN1[C@@H]2CC[C@H]1C[C@@H](OC(=O)C(CO)c1ccccc1)C2 (some centres undefined) [Atropine sulfate monohydrate],0.925 ± 0.033,0.988 ± 0.053
NCCC(O)C(=O)NC1CC(N)C(OC2OC(CN)C(O)[C@H](O)[C@@H]2N)[C@H](OC2O[C@H](CO)[C@@H](O)[C@@H]2O)[C@@H]1O (some centres undefined) [Butirosin disulfate salt],0.979 ± 0.026,0.868 ± 0.3
"NCC(CC(=O)O)c1ccc(Cl)cc1 (racemic) [Baclofen (R,S)]",0.897 ± 0.079,0.956 ± 0.083
"CC[C@@]1(O)C(=O)OCc2c1cc1n(c2=O)Cc2cc3ccccc3nc2-1 [Camptothecine (S,+)]",0.142 ± 0.014,0.124 ± 0.012
C[C@]12CC[C@H](O)C[C@H]1CC[C@@H]1[C@@H]2C[C@@H](O)[C@]2(C)[C@@H](C3=CC(=O)OC3)CC[C@]12O [Digoxigenin],0.962 ± 0.11,0.986 ± 0.056
"CN1CCC2(C)c3cc(O)ccc3N(C)C12 (single isomer, unassigned; (-)) [(-)-Eseroline fumarate salt]",0.694 ± 0.028,0.769 ± 0.015
C=C1CC[C@@]2(O)[C@H]3Cc4ccc(O)c5c4[C@@]2(CCN3CC2CC2)[C@H]1O5 [Nalmefene hydrochloride],1 ± 0.043,1.07 ± 0.15
CC(C)[N+](C)(CCC(C(N)=O)(c1ccccc1)c1ccccc1)C(C)C [Isopropamide iodide],1.04 ± 0.062,1.02 ± 0.11
COc1cc([C@@H]2c3cc4c(cc3[C@H](O)[C@H]3COC(=O)[C@H]23)OCO4)cc(OC)c1OC [Podophyllotoxin],0.143 ± 0.0046,0.136 ± 0.016
C[C@]12C[C@H]3S[C@H]3C[C@@H]1CC[C@@H]1[C@@H]2CC[C@]2(C)[C@@H](O)CC[C@@H]12 [Epitiostanol],1.02 ± 0.019,1.05 ± 0.022
O=C(CCCN1CCC2(CC1)C(=O)NCN2c1ccccc1)c1ccc(F)cc1 [Spiperone],1.07 ± 0.04,0.997 ± 0.072
